Values without a mark were called inactive. Results filed as inconclusive are left out. Active and inactive are the calls of the source. Unless noted, calls come from the whole dose curve; as a rule, active = well fitted curve in the direction sought with a large enough effect; inconclusive = small, poorly fitted or top-dose-only effect, or another doubt; inactive = no such curve, though single readings can be large; an effect the other way counts as inactive or inconclusive.
Columns and labels:
[1] = biological target: Lysosomal acid glucosylceramidase (Homo sapiens) (UniProt P04062); test: Glucocerebrosidase-p2 (AID 348; in the data active = potency below about 10 µM; note: potency is the fitted concentration of half-maximal effect); details: purified GBA, blue fluorogenic substrate, 40 min
Summary of the method: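 Normal human glucocerebrosidase (0.2 nM) with blue fluorogenic substrate (80 uM final) in citrate/phosphate pH 5.9 with 10mM sodium taurocholate, 0.01% tween-20; 40 min RT, NaOH/glycine stop; fluorescence Ex 365/Em 440; AC50 from a titration from 0.6 nM upwards.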

[2] = NFAT Signaling Pathway (AID 444; active = well fitted curve in either direction with a large enough effect, not every such curve was filed as active;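 note: carbachol stimulus at about its EC50 of 1 µM final; % is set by controls: 0 for no effect and ±100 for the full control effect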); details: Jurkat NFAT-bla M1, carbachol, beta-lactamase ratio, 5 h; at 7.69 µM (top of the series) unless noted
Summary of the method: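 Jurkat cells with NFAT-driven β-lactamase reporter and co-expressed M1 receptor, stimulated with carbachol (final 1 uM, ~EC50), compound titration, 5 h at 37 °C. CCF4 loaded 1 h at RT; 460/530 nm ratio gave %activity and AC50.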

[3] = Stat Signaling Pathway (AID 446; active = well fitted curve in either direction with a large enough effect, not every such curve was filed as active;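 note: ME-180 cervical cancer cells given 40 pM IL-6 alongside compound; SIE-controlled beta-lactamase reporter measured as 460/530 nm FRET emission ratio; % is set by controls: 0 for no effect and ±100 for the full control effect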); details: ME-180 SIE beta-lactamase reporter, IL-6 stimulated, 5 h; at 7.69 µM (top of the series) unless noted
Summary of the method: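 FRET read-out (405 nm excitation, 460/530 nm emission) of a beta-lactamase reporter under a STAT-inducible element in ME-180 cervical carcinoma cells. Cells with compound receive 40 pM IL-6 for 5 h. Values are normalised to AC90 stimulation and AC90 JAK-inhibitor controls.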

[4] = biological target: Glucocorticoid receptor (Homo sapiens) (UniProt P04150); test: GR-GFP Redistribution (AID 450;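 active = compounds whose dose series gives a full or clear partial fitted curve of increased nuclear translocation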; note: potency is the fitted concentration of half-maximal effect); details: U2OS GR-GFP nuclear translocation, laser cytometry, 2 h
[5] = biological target: Glucocorticoid receptor (Homo sapiens) (UniProt P04150); test: GR-EFC Redistribution (AID 451; calls by dose curve; note: potency is the fitted concentration of half-maximal effect); details: CHO-K1 GR-EFC translocation, beta-gal luminescence, 2 h
Summary of the method: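 CHO-K1 cells expressing nuclear EA and GR-ED fragments of b-gal; compounds titrated up to 46 uM final, 2 h at 37 C. GR nuclear translocation read as complemented b-gal luminescence after 1 h RT detection.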

[6] = biological target: Mitogen-activated protein kinase 10 (Mus musculus) (UniProt Q61831); test: JNK3 AlphaScreen Assay (AID 530; active = well fitted curve in either direction with a large enough effect, not every such curve was filed as active;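 note: kinase came from lysate of stimulated human HepG2 cells; signal reports phosphorylation of biotinylated GST-cJun 1-79 at Ser73 with 10 µM ATP; % is set by controls: 0 for no effect and ±100 for the full control effect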); details: JNK3 lysate, c-Jun phosphorylation; series mostly up to 57.1 µM
Summary of the method: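 HepG2 lysate (IL-1b/TNFa pre-activated) + biotin-GST-cJun 1-79 + anti-pSer73 cJun; cpd titration, 15 min RT; ATP 10 uM start; Tris pH 7.6, MgCl2, DTT, vanadate; beads in EDTA buffer; AlphaScreen.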

[7] = biological target: Dual specificity protein kinase CLK4 (Homo sapiens) (UniProt Q9HAZ1); test: qHTS Assay for Inhibitors of CDC-like Kinase 4 (Kinase-Glo Assay) (AID 1770); details: recombinant Clk4, Kinase-Glo ATP depletion luminescence; series mostly up to 66.7 µM; note: nearly all actives have a fitted effect of over 65% in size; note: potency is the fitted concentration of half-maximal effect
Summary of the method: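 Clk4 25 nM, RS peptide 100 uM, ATP 1 uM, pH 7.5 Tris, 10 mM MgCl2, 2.5 mM DTT; 4.5 h RT; ATP depletion read by Kinase-Glo luminescence.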

[8] = biological target: Dual specificity protein kinase CLK4 (Homo sapiens) (UniProt Q9HAZ1); test: qHTS Assay for Inhibitors of CDC-like Kinase 4 (ADP-Glo Assay) (AID 1771); details: recombinant CLK4, ADP-Glo luminescence; series mostly up to 80 µM; note: nearly all actives have a fitted effect of over 70% in size; note: potency is the fitted concentration of half-maximal effect
Summary of the method: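 25 nM Clk4, 100 uM RS peptide, 1 uM ATP (final); 2 mM MgCl2, 0.5 mM EGTA, 2.5 mM DTT, 0.01% Triton X-100; 1 hr RT. ADP-Glo readout: ATP depletion 45 min, conversion/luciferase 30 min, luminescence.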

[9] = biological target: Dual specificity protein kinase CLK4 (Homo sapiens) (UniProt Q9HAZ1); test: qHTS Assay for Inhibitors of CDC-like Kinase 4 (ADP-FP Assay) (AID 1795); details: Transcreener ADP fluorescence polarization; series mostly up to 50 µM; note: nearly all actives have a fitted effect of over 60% in size; note: potency is the fitted concentration of half-maximal effect
Summary of the method: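 Kinase activity was followed as ADP output, converted from fluorescence polarization with a calibration curve. Reactions ran one hour at low ATP (1 uM) with RS peptide substrate.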

[10] = biological target: Ubiquitin carboxyl-terminal hydrolase 1 (Homo sapiens) (UniProt O94782); test: Inhibitors of USP1/UAF1: Pilot qHTS (AID 504865); details: purified USP1/UAF1, Ub-rhodamine cleavage fluorescence; series mostly up to 54.9 µM;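 note: rhodamine fluorescence freed from ubiquitin-rhodamine substrate followed over time; top concentration of the series differs between compounds; % is set by controls: 0 for no effect and ±100 for the full control effect; nearly all actives have a fitted effect of over 35% in size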
Summary of the method: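 Enzyme-free wells gave the negative control, while test wells held 1nM USP1/UAF1 preincubated with compound for 15 min at room temperature. Ub-Rho at 150nM final started the reaction, and fluorescence at 480/540 nm was recorded kinetically.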

[11] = Primary qHTS for small molecule stabilizers of the endoplasmic reticulum resident proteome: Secreted ER Calcium Modulated Protein (SERCaMP) assay (AID 1508630); details: SH-SY5Y GLuc-SERCaMP (Gaussia luciferase released on ER calcium loss) secretion, thapsigargin, luminescence; series mostly up to 38.4 µM; note: % is set by controls: 0 for no effect and ±100 for the full control effect
Summary of the method: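 The SH-SY5Y reporter protocol was run at 3 concentrations up to 38.3 uM (primary) or 11 concentrations (follow-up): 16 h compound, 100 nM thapsigargin for 4 h, then extracellular luciferase luminescence.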

[12] = biological target: Cytochrome P450 1A2 (Homo sapiens) (UniProt P05177); test: p450-cyp1a2 (AID 410; calls by dose curve; note: potency is the fitted concentration of half-maximal effect); details: recombinant CYP1A2, luciferin-ME demethylation, luminescence; series mostly up to 57 µM
Summary of the method: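 20nM CYP1A2, 100uM Luciferin-ME (=Km), 100mM KPO4; cpd 10 min RT; +NADPH regen, 60 min RT; stop/detect 20 min; luminescence. Normalized to furafylline 57 uM = full inhibition.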

[13] = biological target: 3',5'-cyclic-AMP phosphodiesterase 4B (Homo sapiens) (UniProt Q07343); test: qHTS Assay for Inhibitors of PDE-IV (AID 607; active = well fitted activation curve with a large enough effect in the main read-out, with a control signal flat, not every such curve was filed as active; note: potency is the fitted concentration of half-maximal effect); details: HEK293 ACTOne CNG channel cells, membrane potential fluorescence; series mostly up to 22.9 µM
Summary of the method: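 Cell-based read-out of cAMP via a modified cyclic nucleotide-gated channel and membrane potential dye (535/590 nm) in HEK293 cells expressing PDE4 endogenously. Compounds tested up to 22.9 uM final; 100 uM RO 20-1724 reference.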

[14] = biological target: Cytochrome P450 2C9 (Homo sapiens) (UniProt P11712); test: qHTS Assay for Inhibitors and Substrates of Cytochrome P450 2C9 (AID 883); details: recombinant CYP2C9, luciferin-H luminescence, 60 min; series mostly up to 57.1 µM; note: potency is the fitted concentration of half-maximal effect; nearly all actives have a fitted effect of over 60% in size
Summary of the method: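 Human CYP2C9 (10nM) with Luciferin-H at 100uM (its KM) in 25mM KPO4; compound preincubated 10 min at 37C, then NADPH regeneration for 60 min at 37C. Luciferin read by luminescence after detection reagent; normalized to 57uM sulphaphenazole as full inhibition.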

[15] = qHTS Assay for Identification of Small Molecule Agonists for Hypoxia Response Element Signaling Pathway (AID 914; active = well fitted activation curve with a large enough effect in the signal ratio, with a control signal flat, not every such curve was filed as active; the % refers to the signal ratio; note: potency is the fitted concentration of half-maximal effect); details: ME-180 HRE-bla reporter, beta-lactamase ratio, CoCl2, 17 h; activation: active compounds read high
Summary of the method: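 HRE-bla ME-180 cells, overnight plating in Opti-MEM with 0.5% dialyzed FBS; cpd titration + EC50 CoCl2, 17 h, 37 degrees Celsius; CCF4 2.5 h RT; 460/530 nm ratio; AC50.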

[16] = biological target: Cytochrome P450 3A4 (Homo sapiens) (UniProt P08684); test: qHTS Assay for Inhibitors and Substrates of Cytochrome P450 3A4 (AID 884); details: recombinant CYP3A4, Luciferin-PPXE luminescence; series mostly up to 57.1 µM; note: potency is the fitted concentration of half-maximal effect; nearly all actives have a fitted effect of over 50% in size
Summary of the method: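 Luminescent readout of luciferin produced by CYP3A4 (20 nM) dealkylation of Luciferin-PPXE, 25 uM (its KM). NADPH-driven reaction ran 60 min at RT after 10 min compound preincubation; data scaled to 57 uM ketoconazole as 100% inhibition.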

[17] = biological target: Cytochrome P450 3A4 (Homo sapiens) (UniProt P08684); test: qHTS Assay for Activators of Cytochrome P450 3A4 (AID 885); details: recombinant CYP3A4, Luciferin-PPXE luminescence, 60 min; series mostly up to 57.1 µM; note: nearly all actives have a fitted effect of over 65% in size
Summary of the method: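 Luminescent readout of luciferin formed from 25 uM Luciferin-PPXE (KM level) by 20 nM CYP3A4 in 200 mM KPO4, with 60 min NADPH-driven reaction at room temperature after 10 min compound exposure. Ketoconazole (57 uM) defined 100% inhibition.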

[18] = biological target: Cytochrome P450 2C19 (Homo sapiens) (UniProt P33261); test: qHTS Assay for Inhibitors and Substrates of Cytochrome P450 2C19 (AID 899); details: recombinant CYP2C19, luciferin-H EGE luminescence; series mostly up to 57.1 µM; note: potency is the fitted concentration of half-maximal effect; nearly all actives have a fitted effect of over 60% in size
Summary of the method: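 5 nM human CYP2C19 with 10uM Luciferin-H EGE (at KM) in 50mM KPO4, compound preincubated 10 min at 37C, then NADPH regeneration for 60 min at 37C. Luciferin read by luminescence after detection reagent; normalized to 57uM ketoconazole as full inhibition.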

[19] = AP1 Signaling Pathway (AID 357; active = well fitted curve in either direction with a large enough effect, not every such curve was filed as active); details: ME-180 (cervical carcinoma) AP-1-bla reporter, EGF-induced, beta-lactamase ratio, 5 h; at 7.69 µM (top of the series) unless noted
Summary of the method: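 First, ME-180 AP-1-bla cells were cultured overnight at 37 °C in low-serum Opti-MEM. Next, titrated compounds with EC50 EGF were incubated 5 hours. Finally, CCF4 was added for 2.5 hours and the 460/530 nm ratio recorded.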

[20] = biological target: Cytochrome P450 2D6 (Homo sapiens) (UniProt P10635); test: qHTS Assay for Inhibitors and Substrates of Cytochrome P450 2D6 (AID 891); details: recombinant CYP2D6, luciferin-ME EGE luminescence; series mostly up to 57.1 µM; note: potency is the fitted concentration of half-maximal effect; nearly all actives have a fitted effect of over 60% in size
Summary of the method: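 Luminescent read-out of luciferin formed by 5 nM human CYP2D6 demethylating 30 uM Luciferin-ME EGE (Km level) over 60 min at room temperature after NADPH regeneration addition. Data normalized to full inhibition by 1.43 uM quinidine.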

Sequence of Ubiquitin carboxyl-terminal hydrolase 1 (Homo sapiens) (O94782 whole entry, looked up): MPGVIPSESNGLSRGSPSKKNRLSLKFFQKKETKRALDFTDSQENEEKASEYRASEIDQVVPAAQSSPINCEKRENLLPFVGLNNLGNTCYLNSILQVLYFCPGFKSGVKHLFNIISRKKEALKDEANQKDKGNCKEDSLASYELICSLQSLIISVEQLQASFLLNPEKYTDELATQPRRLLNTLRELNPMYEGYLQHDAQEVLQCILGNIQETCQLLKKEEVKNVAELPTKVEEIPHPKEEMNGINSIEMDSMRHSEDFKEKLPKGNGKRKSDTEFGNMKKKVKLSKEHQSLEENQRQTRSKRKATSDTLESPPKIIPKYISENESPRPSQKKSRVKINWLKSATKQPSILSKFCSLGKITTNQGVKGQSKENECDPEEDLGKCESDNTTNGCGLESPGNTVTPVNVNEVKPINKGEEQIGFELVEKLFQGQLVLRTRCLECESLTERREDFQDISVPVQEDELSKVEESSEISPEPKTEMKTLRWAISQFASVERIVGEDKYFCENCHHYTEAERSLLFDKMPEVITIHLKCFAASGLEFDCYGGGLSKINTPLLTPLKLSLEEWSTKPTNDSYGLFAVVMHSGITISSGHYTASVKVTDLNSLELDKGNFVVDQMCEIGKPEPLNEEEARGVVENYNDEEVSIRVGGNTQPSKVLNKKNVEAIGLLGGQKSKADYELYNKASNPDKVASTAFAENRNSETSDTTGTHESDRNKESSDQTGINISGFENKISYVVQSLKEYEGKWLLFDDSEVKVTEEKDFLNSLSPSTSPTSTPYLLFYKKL
Sequence of Cytochrome P450 1A2 (Homo sapiens) (P05177 whole entry, looked up): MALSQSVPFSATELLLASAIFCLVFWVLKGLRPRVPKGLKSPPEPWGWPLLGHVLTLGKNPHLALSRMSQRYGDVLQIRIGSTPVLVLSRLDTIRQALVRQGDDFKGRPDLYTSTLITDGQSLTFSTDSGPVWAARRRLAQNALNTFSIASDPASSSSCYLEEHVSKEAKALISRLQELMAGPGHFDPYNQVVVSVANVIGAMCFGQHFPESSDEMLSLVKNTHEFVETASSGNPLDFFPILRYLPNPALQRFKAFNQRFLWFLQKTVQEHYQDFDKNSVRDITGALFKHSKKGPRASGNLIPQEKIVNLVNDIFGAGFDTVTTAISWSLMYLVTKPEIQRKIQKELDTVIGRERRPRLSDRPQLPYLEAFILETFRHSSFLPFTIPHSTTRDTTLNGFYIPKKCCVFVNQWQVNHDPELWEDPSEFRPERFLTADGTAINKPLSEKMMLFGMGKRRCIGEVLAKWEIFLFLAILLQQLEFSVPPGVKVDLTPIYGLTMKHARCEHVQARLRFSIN
Sequence of 3',5'-cyclic-AMP phosphodiesterase 4B (Homo sapiens) (Q07343 whole entry, looked up): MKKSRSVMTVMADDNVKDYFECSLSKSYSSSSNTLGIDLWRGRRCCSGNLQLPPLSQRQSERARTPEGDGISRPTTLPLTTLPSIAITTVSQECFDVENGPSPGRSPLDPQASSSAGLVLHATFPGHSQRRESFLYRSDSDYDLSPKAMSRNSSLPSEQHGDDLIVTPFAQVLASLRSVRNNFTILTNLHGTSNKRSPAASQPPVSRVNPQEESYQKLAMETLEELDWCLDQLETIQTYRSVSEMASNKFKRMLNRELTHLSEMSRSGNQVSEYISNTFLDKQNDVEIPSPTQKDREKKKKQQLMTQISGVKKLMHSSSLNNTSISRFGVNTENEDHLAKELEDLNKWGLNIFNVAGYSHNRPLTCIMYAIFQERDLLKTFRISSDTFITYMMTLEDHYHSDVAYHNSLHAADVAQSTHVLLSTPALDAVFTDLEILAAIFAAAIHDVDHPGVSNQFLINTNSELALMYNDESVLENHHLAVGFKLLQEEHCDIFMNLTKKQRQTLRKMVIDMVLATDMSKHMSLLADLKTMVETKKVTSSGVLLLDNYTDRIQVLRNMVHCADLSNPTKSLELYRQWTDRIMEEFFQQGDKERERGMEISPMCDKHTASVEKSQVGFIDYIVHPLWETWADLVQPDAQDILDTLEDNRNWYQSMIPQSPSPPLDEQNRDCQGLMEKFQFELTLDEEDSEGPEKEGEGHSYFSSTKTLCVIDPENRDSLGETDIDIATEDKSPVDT
Sequence of Dual specificity protein kinase CLK4 (Homo sapiens) (Q9HAZ1 whole entry, looked up): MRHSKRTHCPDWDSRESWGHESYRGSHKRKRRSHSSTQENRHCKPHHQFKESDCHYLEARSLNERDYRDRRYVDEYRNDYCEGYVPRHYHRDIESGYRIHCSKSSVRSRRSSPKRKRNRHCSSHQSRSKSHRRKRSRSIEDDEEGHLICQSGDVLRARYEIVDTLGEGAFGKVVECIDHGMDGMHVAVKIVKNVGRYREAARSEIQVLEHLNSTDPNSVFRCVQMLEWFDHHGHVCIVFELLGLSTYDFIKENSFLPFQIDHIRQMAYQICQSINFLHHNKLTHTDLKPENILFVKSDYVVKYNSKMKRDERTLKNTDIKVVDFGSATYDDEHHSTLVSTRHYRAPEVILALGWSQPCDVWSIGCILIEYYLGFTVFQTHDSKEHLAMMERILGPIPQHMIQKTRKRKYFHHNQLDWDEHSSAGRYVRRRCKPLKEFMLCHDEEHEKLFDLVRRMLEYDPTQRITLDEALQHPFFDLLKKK
Sequence of Cytochrome P450 3A4 (Homo sapiens) (P08684 whole entry, looked up): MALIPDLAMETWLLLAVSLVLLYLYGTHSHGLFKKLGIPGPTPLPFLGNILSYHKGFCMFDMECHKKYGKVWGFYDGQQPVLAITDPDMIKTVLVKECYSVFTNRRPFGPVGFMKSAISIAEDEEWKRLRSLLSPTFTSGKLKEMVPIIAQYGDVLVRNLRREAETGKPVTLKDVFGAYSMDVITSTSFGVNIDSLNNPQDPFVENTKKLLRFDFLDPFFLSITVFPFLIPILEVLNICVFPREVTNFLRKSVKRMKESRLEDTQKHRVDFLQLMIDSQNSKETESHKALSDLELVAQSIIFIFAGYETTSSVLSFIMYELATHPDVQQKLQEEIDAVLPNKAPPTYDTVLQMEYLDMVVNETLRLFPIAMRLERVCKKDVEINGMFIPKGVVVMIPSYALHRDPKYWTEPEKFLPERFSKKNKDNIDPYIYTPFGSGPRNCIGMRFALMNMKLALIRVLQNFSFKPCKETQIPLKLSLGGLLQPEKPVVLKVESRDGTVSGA
Sequence of Glucocorticoid receptor (Homo sapiens) (P04150 whole entry, looked up, the tested form may be a part): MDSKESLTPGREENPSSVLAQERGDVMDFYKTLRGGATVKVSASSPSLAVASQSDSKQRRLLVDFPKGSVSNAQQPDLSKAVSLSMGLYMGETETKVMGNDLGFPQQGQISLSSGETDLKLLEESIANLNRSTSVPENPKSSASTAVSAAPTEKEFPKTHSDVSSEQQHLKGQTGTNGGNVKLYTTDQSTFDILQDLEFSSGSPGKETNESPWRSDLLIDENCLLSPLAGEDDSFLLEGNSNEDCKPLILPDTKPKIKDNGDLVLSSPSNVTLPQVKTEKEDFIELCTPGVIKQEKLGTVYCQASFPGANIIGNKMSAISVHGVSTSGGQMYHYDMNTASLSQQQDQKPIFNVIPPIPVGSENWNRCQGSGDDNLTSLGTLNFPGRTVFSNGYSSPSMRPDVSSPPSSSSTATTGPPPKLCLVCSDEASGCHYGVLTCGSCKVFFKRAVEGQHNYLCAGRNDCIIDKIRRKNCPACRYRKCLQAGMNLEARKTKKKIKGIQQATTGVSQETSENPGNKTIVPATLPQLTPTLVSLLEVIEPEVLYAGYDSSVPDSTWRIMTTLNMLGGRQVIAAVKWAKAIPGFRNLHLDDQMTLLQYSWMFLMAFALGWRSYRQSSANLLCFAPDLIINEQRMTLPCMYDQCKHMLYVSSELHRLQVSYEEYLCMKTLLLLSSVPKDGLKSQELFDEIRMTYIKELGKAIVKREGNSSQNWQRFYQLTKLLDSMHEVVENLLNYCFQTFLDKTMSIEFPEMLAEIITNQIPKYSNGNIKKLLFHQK
Sequence of Lysosomal acid glucosylceramidase (Homo sapiens) (P04062 whole entry, looked up): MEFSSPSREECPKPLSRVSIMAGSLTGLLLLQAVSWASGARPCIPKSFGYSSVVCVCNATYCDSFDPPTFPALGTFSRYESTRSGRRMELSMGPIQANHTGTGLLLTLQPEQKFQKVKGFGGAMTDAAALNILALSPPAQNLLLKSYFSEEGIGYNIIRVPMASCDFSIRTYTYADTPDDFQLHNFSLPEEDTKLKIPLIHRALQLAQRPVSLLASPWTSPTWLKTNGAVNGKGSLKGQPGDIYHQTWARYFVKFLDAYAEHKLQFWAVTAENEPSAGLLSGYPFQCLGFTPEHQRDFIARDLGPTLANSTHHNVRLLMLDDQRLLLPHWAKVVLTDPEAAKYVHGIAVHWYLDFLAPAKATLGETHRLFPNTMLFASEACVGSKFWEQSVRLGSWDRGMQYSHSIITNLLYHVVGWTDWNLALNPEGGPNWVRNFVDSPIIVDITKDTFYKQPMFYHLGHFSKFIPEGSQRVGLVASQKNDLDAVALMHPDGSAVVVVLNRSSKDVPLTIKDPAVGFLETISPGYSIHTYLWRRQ
Sequence of Cytochrome P450 2C9 (Homo sapiens) (P11712 whole entry, looked up): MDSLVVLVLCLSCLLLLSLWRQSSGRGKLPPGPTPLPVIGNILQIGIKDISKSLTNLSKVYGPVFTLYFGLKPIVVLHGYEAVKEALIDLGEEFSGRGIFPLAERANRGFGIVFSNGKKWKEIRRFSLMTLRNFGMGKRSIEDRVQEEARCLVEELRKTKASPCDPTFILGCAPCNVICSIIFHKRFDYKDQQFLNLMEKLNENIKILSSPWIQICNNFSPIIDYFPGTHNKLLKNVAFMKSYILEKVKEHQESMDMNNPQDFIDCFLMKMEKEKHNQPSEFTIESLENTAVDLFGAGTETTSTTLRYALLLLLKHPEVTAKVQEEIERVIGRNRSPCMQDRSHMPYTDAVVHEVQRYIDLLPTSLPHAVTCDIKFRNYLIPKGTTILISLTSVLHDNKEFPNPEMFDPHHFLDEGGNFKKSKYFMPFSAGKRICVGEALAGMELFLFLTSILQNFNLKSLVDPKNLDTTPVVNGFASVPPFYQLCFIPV

Structure (SMILES)	Potency [1] [µM]	activity change, negative = inhibition [2]	activity, negative = inhibition [3]	Potency [4] [µM]	Potency [5] [µM]	Potency [6]	Potency [7]	Potency [8]	Potency [9]	Potency [10]	outcome [11]	Potency [12]	Potency [13]	Potency [14]	Potency [15]	Potency [16]	Potency [17]	Potency [18]	activity change, negative = inhibition [19] [%]	Potency [20]
COc1ccc(-c2nc3cnc(N(C)C)nc3n(Cc3ccc(F)cc3)c2=O)cc1	> 11.4	102% [activator] (active)	126% [activator] (active)	> 9.22	> 46	inactive	inactive	inactive	inactive	inactive	inactive	–	–	–	–	–	–	–	–	–
CN(C)c1ncc2nc(-c3ccccc3)c(=O)n(CCc3ccccc3)c2n1	> 11.4	–	–	> 9.22	> 46	–	inactive	inactive	inactive	inactive	inactive	20 µM (active)	inactive	0.631 µM (active)	3.16 µM (active)	–	–	–	–	–
CS(=O)(=O)Nc1cccc(-c2ccc3ncnc(NCc4cccs4)c3c2)c1	> 11.4	–	-2.34%	> 46	> 46	inactive	7.94 µM (active)	7.94 µM (active)	5.01 µM (active)	inactive	inactive	0.0794 µM (active)	–	–	–	3.16 µM (active)	–	–	–	–
CN(C)c1ncc2nc(-c3ccc(Cl)cc3)c(=O)n(-c3ccccc3)c2n1	> 11.4	–	–	> 9.22	> 46	inactive	inactive	inactive	inactive	inactive	inactive	5.01 µM (active)	1 µM (active)	–	2.51 µM (active)	–	–	–	–	–
CN(C)c1ccc(-c2cncnc2Nc2ccc(F)cc2)cc1	> 11.4	–	-2.86%	> 46	> 46	–	10 µM (active)	10 µM (active)	inactive	inactive	inactive	0.501 µM (active)	–	–	–	0.794 µM (active)	inactive	0.794 µM (active)	–	–
COc1ccccc1CNc1ccnc(-c2ccccc2OC)n1	–	-0.0586%	9.83%	–	> 46	inactive	inactive	inactive	inactive	–	inactive	3.98 µM (active)	inactive	–	–	–	inactive	–	-0.503	1.58 µM (active)
CCNc1ncc2nc(-c3ccccc3)c(=O)n(Cc3cccc(OC)c3)c2n1	> 11.4	–	–	> 9.22	> 46	inactive	inactive	inactive	inactive	inactive	inactive	–	–	–	3.16 µM (active)	–	inactive	–	–	–

Source: PubChem BioAssay (NCATS)
